Only some compounds are listed: those with a hit (about 8% of all), similar ones and a draw of the others.
HT1080-NT tox: kills 2HG-producing HT-1080-NT fibrosarcoma cells; 1.6% of 360,000 active; Potency, µM (doses to about 46.1 µM), inactives show top-dose activity, negative = less viability, actives largely listed as cytotoxic; AID 686970; HT-1080-NT fibrosarcoma viability, CellTiter-Glo ATP luminescence, 48 h;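 further: NT is the 2HG producing partner of a matched IDH1 knockdown line; 0% = DMSO-treated cells and -100% = media-only wells without cells; nearly all actives have a fitted effect of over 55% in size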
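750 cells/well, RPMI + 5% FBS; 2 h settle, compound pin-transfer, 48 h at 37 degrees C. CellTiter-Glo 10 min RT, luminescence. Normalized to DMSO and media-only wells.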
MCF10A rereplic: DNA re-replication induction in MCF 10a cells; MCF 10A DNA re-replication, Hoechst nuclear intensity, 48 h; Potency, µM (highest dose often 46.1 µM), without a hit: at the highest dose activity, positive = re-replication, most hits filed as activators; 2.9% of 350,000 active; further: % of control where 0% means no effect; nearly all actives have a fitted effect of over 50% in size
KB-V1 MDR tox: KB-V1 MDR subline cytotoxicity; KB-V1 MDR cells viability, CellTiter-Glo, 72 h; Potency, µM (top dose mostly 46.1 µM), actives largely listed as cytotoxic; 3.4% of 400,000 active; AID 1347076; further: on the % scale 0 is the no-effect control and ±100 the full control effect; nearly all actives have a fitted effect of over 60% in size
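Following 72 h at 37 degrees C with compound, KB-V1 cell viability was read by CellTiter-Glo luminescence, medium being phenol-red-free DMEM plus 10% FBS; concentration-response parameters came from normalized, curve-fitted qHTS data.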
KB-3-1 cytotox: KB-3-1 parental cell cytotoxicity; KB-3-1 viability, CellTiter-Glo ATP luminescence, 72 h; Potency, µM (highest dose often 46.1 µM), hits mostly cytotoxic; 1.4% of 400,000 active; further: on the % scale 0 is the no-effect control and ±100 the full control effect; nearly all actives have a fitted effect of over 60% in size
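KB-3-1 cells, DMEM (no phenol red) + 10% FBS; compound by pin transfer, 72 h, 37 °C. Readout: CellTiter-Glo luminescence after 10 min. Data normalized, curve-fitted.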
SW480 rereplic: DNA re-replication induction in SW480 cells; SW480 DNA re-replication, Hoechst DNA content imaging, 48 h; Potency, µM (doses to about 46.1 µM), without a hit: at the highest dose re-replication activation, usual class: activators; 1.8% of 340,000 active; AID 624297; further: % of control where 0% means no effect; nearly all actives have a fitted effect of over 55% in size
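Treated cells incubate 48 hr (37 C, 5% CO2), are stained 40 min with Hoechst, and nuclear fluorescence is enumerated; a rise in nuclei with high DNA signal marks re-replication.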
HT1080 IDH1KD tx: toxicity to HT-1080 IDH1 knockdown cells (counter line); AID 686971; HT-1080 IDH1 knockdown viability, ATP luminescence, 48 h; 2% of 360,000 active; Potency, µM (doses to about 46.1 µM), for inactives: top-dose activity, negative = toxicity, hits mostly cytotoxic;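 further: 0% = DMSO wells and -100% = cell-free medium wells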
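Using the IDH1-knockdown HT-1080 line run in the same batch and compound series as the NT line, viability after 48 h at 37 °C was determined by CellTiter-Glo luminescence and expressed as % activity.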
Numbers without * were called inactive; i = inactive; ? = inconclusive; . = not tested or not shown; ! = a repeat was not active; [ ] = dose if it differs, or a comment. The call rests on the fitted dose curve; in most records, active means well fitted curve in the direction sought with a large enough effect; inconclusive means small, poorly fitted or top-dose-only effect, or another doubt; inactive means no such curve, though single readings can be large; an effect the other way counts as inactive or inconclusive. Potency means the concentration at half of the fitted maximal effect.

SMILES | HT1080-NT tox | MCF10A rereplic | KB-V1 MDR tox | KB-3-1 cytotox | SW480 rereplic | HT1080 IDH1KD tx
COc1cccc(C(=O)NC2CC3CCCC(C2)N3CC(=O)Nc2ccccc2C(F)(F)F)c1 (stereo not given) | ? | ? | i | ? | 16µM* | ?
Cc1cccc(NC(=O)c2oc3ccccc3c2NC(=O)Cc2coc3cc(C)cc(C)c23)c1 | . | . | i | i | . | .
Cc1c(/C=C/C(=O)c2ccccc2)cnn1C | -2% | 19% | i | i | -1%[9.22 µM] | 1%
NS(=O)(=O)c1ccc(NC(=O)/C=C/c2ccc3c(c2)OCO3)cc1 | 7.3µM* | 18µM* | i | 2.3µM* | 6.5µM* | 0.73µM*
Cc1cccc(CCNC(=O)c2sc3nc4n(c(=O)c3c2C)CCCC4)c1 | . | . | i | i | . | .
COc1ccc2nc(SCC(=O)NCC3CCCO3)c(C#N)cc2c1 (stereo not given) | -6% | 23µM* | ? | i | -4% | -3%
O=NN(CCc1ccncc1)c1ccc(OCc2ccccc2)cc1 | -19% | ? | 3.3µM* | i | 0% | -21%
COc1ccc(OC)c(C(=O)c2ccc(C(=O)c3cc(OC)ccc3OC)cc2)c1 | -4% | -14% | i | i | -1% | 0%
CC1Cc2ccccc2N1C(=S)NC(=O)c1cccc(Br)c1 (stereo not given) | -8% | 18% | ? | ? | 18% | -2%
Brc1ccc(CSc2nnc(-c3ccccn3)n2Cc2ccco2)cc1 | ? | ? | 7.3µM* | i | ? | 11µM*
O=C(NCCCN1CCOCC1)c1ccc(Sc2ccc(F)cc2)c([N+](=O)[O-])c1 | 3% | -7% | 23µM* | i | -10% | 2%
Cc1cc(N2CCOCC2)nc2ccc(NC(=O)C3CCCCC3)cc12 | . | . | i | ? | . | .
CS(=O)(=O)N1N=C(c2ccco2)CC1c1ccc(Cl)cc1 (stereo not given) | -1% | 1% | 16µM* | i | -31% | -7%
O=c1cc(C(F)(F)F)oc2c1ccc1ccccc12 | 24% | -1% | i | i | -4% | 13%
COC(=O)c1cccc(NC(=O)c2ccc(S(=O)(=O)N(C)c3ccccc3OC)cc2)c1 | 0% | . | ? | i | . | -28%
Cc1cc(N2CCN(c3ccccc3Cl)CC2)n2cc(-c3ccccc3)nc2n1 | -28% | ? | 16µM* | ? | -1% | ?
Cc1cccc(OCCn2c(SCC(N)=O)nc3ccccc32)c1 | . | . | i | i | . | .
Cc1ccc(S(=O)(=O)N2CCC(c3nc(-c4cccs4)nc4ccccc34)CC2)cc1 | . | . | i | i | . | .
CCOc1ccc2nc3cc(NCc4ccc(OC)cc4)ccc3c(N)c2c1 | ? | 15µM* | i | ? | ? | ?
Cc1ccc(NC(=O)CSc2nc3ccccc3c3nc(CCc4c(C)n[nH]c4C)nn23)c(C)c1 | . | . | i | i | . | .
CCOc1ccc(CNC(=O)C2CCN(c3nc4ccccc4nc3C(F)(F)F)CC2)cc1OC | . | . | i | i | . | .
Nc1nc(=S)ss1 | 6% | 21µM* | i | i | ? | 17%
CC(NC(=O)c1ccc([N+](=O)[O-])o1)C12CC3CC(CC(C3)C1)C2 (stereo not given) | 18µM* | ? | ? | ? | ? | ?
CCOC(=O)C1CCN(C(=O)c2cccc(N3C(=O)NC4CC3(C)Oc3ccc(C)cc34)c2)CC1 (stereo not given) | -3% | -2% | i | i | -21% | 1%
O=c1[nH]c2ccc(NCc3ccc(-c4ccc(F)cc4)o3)cc2[nH]1 | . | . | i | i | . | .
SMILES | HT1080-NT tox | MCF10A rereplic | KB-V1 MDR tox | KB-3-1 cytotox | SW480 rereplic | HT1080 IDH1KD tx
O=C(Nc1cccc(S(=O)(=O)Nc2ccccc2Cl)c1)c1ccc(Cl)nc1 | -4% | -51% | 2.6µM* | 5.2µM* | 3% | -8%
CC(=O)c1ccc(NC(=O)CCCN2C(=O)/C(=C/C(C)=C/c3ccccc3)SC2=S)cc1 | 6% | -3% | 18µM* | ? | 3% | 0%
CCOCCCNC(=O)/C(C#N)=C/c1cc(Br)c(O)c(Br)c1 | 2.3µM* | 12µM* | 3.7µM* | 6.5µM* | 8.2µM* | 2.1µM*
O=C(Nc1cc(F)cc(F)c1)c1ccc(NCCc2ccccc2)c([N+](=O)[O-])c1 | -23% | 17% | i | i | -10% | -18%
CCS(=O)(=O)N1CCCC(C(=O)NCCOC)C1 (stereo not given) | . | . | i | i | . | .
Cc1ccccc1CN1CCc2c(OCC(=O)N3CCCCC3)cccc2C1=O | -14% | ? | ? | i | 0% | 0%
Cc1ccc(-c2nn3c(C)nnc3c3ccccc23)cc1S(=O)(=O)NC(C)c1ccccc1 (stereo not given) | ? | ? | i | ? | ? | ?
COc1cc2c(c(OC)c1OC)-c1ccc(OC)c(=O)cc1[C@@H](N(C)CC#CCO)CC2 | 0.0073µM* | ? | ? | 0.052µM* | ? | 0.16µM*
CC(C)N(CC#CCC(O)(c1ccccc1)c1ccccc1)C(C)C | -16% | ? | 13µM* | i | -50% | 4%
CCOC(=O)COc1ccc(/C=C(\C#N)c2nc3ccc(C)cc3[nH]2)cc1OC | . | . | ? | 18µM* | . | .
C#CCNC(=O)C1=C[C@H](c2ccc(C#C)cc2)C[C@H](OCc2ccc(CO)cc2)O1 | -2% | -3% | i | i | ? | -3%
O=C(Nc1ccc(Cl)cn1)c1cccc(S(=O)(=O)N2CCOCC2)c1 | 0% | -2% | 21µM* | i | -1% | -3%
Cc1ccc2nc(N/N=C\c3ccc([N+](=O)[O-])o3)nc(-c3ccccc3)c2c1 | ? | ? | 18µM* | 26µM* | ? | 10%
CCOc1ccc(NC(=O)Cn2c(C)cc3ccccc3c2=O)cc1 | . | . | ? | i | . | .
Cc1ccc(Sc2ccc(N3CCCC(C(=O)Nc4ccc(F)cc4)C3)nn2)cc1 (stereo not given) | . | . | i | i | . | .
Cc1cnc(N2C(=O)c3ccc([N+](=O)[O-])cc3C2=O)s1 | 17% | 0% | i | i | -5% | 12%
CCn1c(CCl)nc2cc(S(=O)(=O)N3CCOCC3)ccc21 | 2% | ? | i | ? | 15µM* | -13%
Nc1c(C(=O)Nc2ccccc2)c2nc3ccccc3nc2n1CCCN1CCOCC1 | 23µM* | 10µM* | ? | i | 18µM* | 18µM*
COc1ccc(-c2nnc(SCc3cc(C)cc(C)c3)o2)cc1 | 22% | 27% | 21µM* | i | -2% | 14%
O=C(N/N=C/c1cc(Br)c(O)c(Br)c1)c1cc2c(ccc3ccccc32)o1 | -26% | 8.2µM* | ? | i | ? | ?
COc1ccccc1CNc1nc(NCc2cccs2)nc2ccsc12 | ? | . | i | i | . | ?

Bioassay records: PubChem, National Center for Advancing Translational Sciences (NCATS)
